Measured values as given in the supplement of paper PMC10981050.
Structures can show the parent of a compound that is named as a salt.

These compounds were tested on MARIMO (assay: cell viability relative to vehicle control; higher = less cytotoxic). Settings: 10 µM; SRSF2 genotype: SRSF2 P95H/wt.
In short: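 CRISPR-edited SRSF2 P95 mutant and isogenic wild-type clones of four leukaemia lines were screened against Selleck bioactive, kinase and epigenetic probe libraries, with identity-inconsistent compounds removed. Compounds were acoustically dispensed into 384-well plates at a single 10 µM dose, with 2000 cells in 50 µL medium per well. After 48 h, supernatant was removed and CellTiter-Glo luminescence was read. Viability was expressed as percent of the on-plate DMSO vehicle control, analysed in Genedata Screener.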
In the case of `CCOc1ccc2ccccc2c1C(=O)N[C@@H]1C(=O)N2[C@@H]1SC(C)(C)[C@@H]2C(=O)O` [Nafcillin Sodium], the cell viability is reported as 104%. In the case of `C[C@@H](O)[C@H]1C(=O)N2C(C(=O)O)=C(S[C@@H]3CN[C@H](CNS(N)(=O)=O)C3)[C@H](C)[C@H]12` [Doripenem Hydrate], the cell viability is reported as 94.6%. `NC(=O)c1ccc(-c2nc(-c3ccc4c(c3)OCCO4)c(-c3ccccn3)[nH]2)cc1` gave a cell viability of 98.5%. With `O=C1CCc2c(ccc3ccccc23)O1` [Splitomicin] the cell viability was 103%. `Cc1nc(-c2cn3c(n2)-c2ccc(-c4cnn(C(C)(C)C(N)=O)c4)cc2OCC3)n(C(C)C)n1` showed a cell viability of 45.2%. `CN(CCOc1ccc(NS(C)(=O)=O)cc1)CCc1ccc(NS(C)(=O)=O)cc1` [Dofetilide (Tikosyn)] showed a cell viability of 97%. `COC1CCN(C(=O)c2cc(Cc3n[nH]c(=O)c4ccccc34)ccc2F)CC1` gave a cell viability of 81.5%. In the case of `Cc1[nH]c(=O)c(C#N)cc1-c1ccncc1` [Milrinone (Primacor)], the cell viability is reported as 96.1%. For `CC(C)C[C@H](NC(=O)[C@@H](NC(=O)c1cccc(-c2ccccc2)n1)[C@@H](C)O)B(O)O`, the cell viability was 0.85%. Work on `CC(C)(C#N)c1cc(Cn2cncn2)cc(C(C)(C)C#N)c1` [Anastrozole] yielded a cell viability of 97.4%. In the case of `CC(ONC(=O)c1cc(C(F)(F)F)cc(C(F)(F)F)c1)C(=O)Nc1ccc(Cl)cc1` (configuration not stated), the cell viability is reported as 95.5%. For `CS(=O)(=O)Nc1cc2occ(NC=O)c(=O)c2cc1Oc1ccccc1` [Iguratimod], the cell viability was 107%. `CC1(C)CC[C@]2(C(=O)O)[C@H](O)C[C@]3(C)C(=CC[C@@H]4[C@@]5(C)CC[C@H](O)[C@@](C)(C=O)[C@@H]5CC[C@]43C)[C@@H]2C1` [Quillaic acid] was tested, and the cell viability was 95%. `C[C@@H]1O[C@@H](O[C@H]2[C@H](O[C@H]3CC[C@@]4(C)[C@@H](CC[C@]5(C)[C@@H]4CC=C4[C@@H]6CC(C)(C)CC[C@]6(C(=O)O)CC[C@]45C)[C@]3(C)CO)OC[C@H](O[C@@H]3O[C@H](CO)[C@@H](O)[C@H](O)[C@H]3O)[C@@H]2O)[C@H](O)[C@H](O)[C@H]1O` [Pulsatilla saponin D] showed a cell viability of 0.46%. For `C=C1CCC[C@]2(C)C=C3OC(=O)C(C)=C3C[C@@H]12` [Atractylenolide I], the cell viability was 97.2%. With `C#CCN[C@@H]1CCc2ccccc21` [Rasagiline mesylate] the cell viability was 105%. In the case of `CN1CC[C@H](c2c(O)cc(O)c3c(=O)cc(-c4ccccc4Cl)oc23)[C@H](O)C1` [Flavopiridol (Alvocidib)], the cell viability is reported as 10.4%. With `O=C(O)[C@H]1CSC(c2nc3ccc(O)cc3s2)=N1` [D-Luciferin] the cell viability was 82.4%. `CCCCCCOC(=O)c1cc(=O)c(O)c2c(O)c(O)c(OC)cc2c1` was tested, and the cell viability was 45.2%. With `CC1(C)OC(=O)C=C[C@]2(C)[C@H]3CC[C@@]4(C)[C@H](c5ccoc5)OC(=O)[C@H]5O[C@]54[C@]3(C)C(=O)C[C@@H]12` [Obacunone] the cell viability was 92.7%. Work on `Cc1cc(/N=N/c2ccc(S(=O)(=O)Nc3ccccn3)cc2)c(N)cc1O` yielded a cell viability of 56.9%. Work on `CC(C)OC(=O)CCC/C=C\C[C@@H]1[C@@H](CC[C@@H](O)CCc2ccccc2)[C@H](O)C[C@@H]1O` [Latanoprost] yielded a cell viability of 89.6%. Compound `COc1c(O[C@@H]2O[C@H](CO)[C@@H](O)[C@H](O)[C@H]2O)cc2occ(-c3ccc(O)cc3)c(=O)c2c1O` [Tectoridin] has a cell viability of 94.4%. `Cc1ccccc1C(OCCN(C)C)c1ccccc1` (configuration not stated) [Orphenadrine citrate (Norflex)] was tested, and the cell viability was 79.7%. Work on `CCCCCCCCCCCCCCCC(=O)O[C@@H]1[C@@H](O)[C@@H](O)[C@@H]([C@H](NC(=O)[C@@H]2C[C@@H](CCC)CN2C)[C@H](C)Cl)O[C@@H]1SC` [Clindamycin palmitate HCl] yielded a cell viability of 103%. With `CN(C)c1ccc(-c2nc3ncc(Cl)c(N4CCN(CC(=O)Nc5nccs5)CC4)c3[nH]2)cc1` the cell viability was 96.9%. Work on `C[C@]12CC[C@@H]3c4ccc(O)cc4CC[C@H]3[C@@H]1CC[C@@H]2O` [Estradiol] yielded a cell viability of 93.2%. `COc1cc(OCc2cccc(-c3ccccc3)c2C)cc(OC)c1CN1CCCC[C@H]1C(=O)O` [PD-1/PD-L1 inhibitor 1] gave a cell viability of 83.7%.

Same assay, conditions: 10 µM; SRSF2 genotype: SRSF2 wt/wt
`Oc1ccc(OCc2ccccc2)cc1` [Monobenzone (Benoquin)] was tested, and the cell viability was 73%. `CNCCCC12CCC(c3ccccc31)c1ccccc12` [Maprotiline hydrochloride] gave a cell viability of 71.2%. `O=C(O)[C@H]1O[C@@H](Oc2cc3oc(-c4ccc(O)cc4)cc(=O)c3c(O)c2O)[C@H](O)[C@@H](O)[C@@H]1O` [Scutellarin] gave a cell viability of 104%. `Cn1nnc(-c2ccc(-c3ccc(N4C[C@H](COP(=O)(O)O)OC4=O)cc3F)cn2)n1` [Tedizolid Phosphate] gave a cell viability of 94.5%. Work on `Cc1onc(-c2c(F)cccc2Cl)c1C(=O)N[C@@H]1C(=O)N2[C@@H]1SC(C)(C)[C@@H]2C(=O)O` [Flucloxacillin sodium] yielded a cell viability of 108%. Compound `CC(=O)Nc1ccccc1` [Acetanilide (Antifebrin)] has a cell viability of 106%. Compound `CCOC(=O)c1c(C)n(C)c2ccc(O)cc12` [Mecarbinate] has a cell viability of 104%. `CC#CC(=O)N1CCC[C@H]1c1nc(-c2ccc(C(=O)Nc3ccccn3)cc2)c2c(N)nccn12` [Acalabrutinib (ACP-196)] gave a cell viability of 113%. For `CN/C(=N\CCSCc1nc[nH]c1C)NC#N` [Cimetidine (Tagamet)], the cell viability was 106%. Compound `CCCC1O[C@@H]2C[C@H]3[C@@H]4CCC5=CC(=O)C=C[C@]5(C)[C@H]4[C@@H](O)C[C@]3(C)[C@]2(C(=O)CO)O1` (some centres not stated) [Budesonide] has a cell viability of 103%. In the case of `CO/N=C1\C[C@]2(C[C@@H]3C[C@@H](C/C=C(\C)C[C@@H](C)/C=C/C=C4\CO[C@@H]5[C@H](O)C(C)=C[C@@H](C(=O)O3)[C@]45O)O2)O[C@H](/C(C)=C/C(C)C)[C@H]1C` [Moxidectin], the cell viability is reported as 67.3%. For `CCOc1ccc2ccccc2c1C(=O)N[C@@H]1C(=O)N2[C@@H]1SC(C)(C)[C@@H]2C(=O)O` [Nafcillin Sodium], the cell viability was 115%. Compound `C[C@@H](O)[C@H]1C(=O)N2C(C(=O)O)=C(S[C@@H]3CN[C@H](CNS(N)(=O)=O)C3)[C@H](C)[C@H]12` [Doripenem Hydrate] has a cell viability of 101%. `NC(=O)c1ccc(-c2nc(-c3ccc4c(c3)OCCO4)c(-c3ccccn3)[nH]2)cc1` gave a cell viability of 103%. Compound `O=C1CCc2c(ccc3ccccc23)O1` [Splitomicin] has a cell viability of 107%. In the case of `Cc1nc(-c2cn3c(n2)-c2ccc(-c4cnn(C(C)(C)C(N)=O)c4)cc2OCC3)n(C(C)C)n1`, the cell viability is reported as 42%. For `CN(CCOc1ccc(NS(C)(=O)=O)cc1)CCc1ccc(NS(C)(=O)=O)cc1` [Dofetilide (Tikosyn)], the cell viability was 104%. With `COC1CCN(C(=O)c2cc(Cc3n[nH]c(=O)c4ccccc34)ccc2F)CC1` the cell viability was 97.1%. Compound `Cc1[nH]c(=O)c(C#N)cc1-c1ccncc1` [Milrinone (Primacor)] has a cell viability of 93.1%. In the case of `CC(C)C[C@H](NC(=O)[C@@H](NC(=O)c1cccc(-c2ccccc2)n1)[C@@H](C)O)B(O)O`, the cell viability is reported as 2.98%. `CC(C)(C#N)c1cc(Cn2cncn2)cc(C(C)(C)C#N)c1` [Anastrozole] was tested, and the cell viability was 105%. `CC(ONC(=O)c1cc(C(F)(F)F)cc(C(F)(F)F)c1)C(=O)Nc1ccc(Cl)cc1` (configuration not stated) gave a cell viability of 102%. `CS(=O)(=O)Nc1cc2occ(NC=O)c(=O)c2cc1Oc1ccccc1` [Iguratimod] gave a cell viability of 107%. `CC1(C)CC[C@]2(C(=O)O)[C@H](O)C[C@]3(C)C(=CC[C@@H]4[C@@]5(C)CC[C@H](O)[C@@](C)(C=O)[C@@H]5CC[C@]43C)[C@@H]2C1` [Quillaic acid] showed a cell viability of 104%. With `C[C@@H]1O[C@@H](O[C@H]2[C@H](O[C@H]3CC[C@@]4(C)[C@@H](CC[C@]5(C)[C@@H]4CC=C4[C@@H]6CC(C)(C)CC[C@]6(C(=O)O)CC[C@]45C)[C@]3(C)CO)OC[C@H](O[C@@H]3O[C@H](CO)[C@@H](O)[C@H](O)[C@H]3O)[C@@H]2O)[C@H](O)[C@H](O)[C@H]1O` [Pulsatilla saponin D] the cell viability was 0.67%. Work on `C=C1CCC[C@]2(C)C=C3OC(=O)C(C)=C3C[C@@H]12` [Atractylenolide I] yielded a cell viability of 102%. `C#CCN[C@@H]1CCc2ccccc21` [Rasagiline mesylate] gave a cell viability of 106%. `CN1CC[C@H](c2c(O)cc(O)c3c(=O)cc(-c4ccccc4Cl)oc23)[C@H](O)C1` [Flavopiridol (Alvocidib)] was tested, and the cell viability was 4.67%. Compound `O=C(O)[C@H]1CSC(c2nc3ccc(O)cc3s2)=N1` [D-Luciferin] has a cell viability of 92.8%. `CCCCCCOC(=O)c1cc(=O)c(O)c2c(O)c(O)c(OC)cc2c1` gave a cell viability of 45.2%. `CC1(C)OC(=O)C=C[C@]2(C)[C@H]3CC[C@@]4(C)[C@H](c5ccoc5)OC(=O)[C@H]5O[C@]54[C@]3(C)C(=O)C[C@@H]12` [Obacunone] showed a cell viability of 95.5%. Compound `Cc1cc(/N=N/c2ccc(S(=O)(=O)Nc3ccccn3)cc2)c(N)cc1O` has a cell viability of 53.3%. With `CC(C)OC(=O)CCC/C=C\C[C@@H]1[C@@H](CC[C@@H](O)CCc2ccccc2)[C@H](O)C[C@@H]1O` [Latanoprost] the cell viability was 92.5%. For `COc1c(O[C@@H]2O[C@H](CO)[C@@H](O)[C@H](O)[C@H]2O)cc2occ(-c3ccc(O)cc3)c(=O)c2c1O` [Tectoridin], the cell viability was 95.3%. With `Cc1ccccc1C(OCCN(C)C)c1ccccc1` (configuration not stated) [Orphenadrine citrate (Norflex)] the cell viability was 97.3%. `CCCCCCCCCCCCCCCC(=O)O[C@@H]1[C@@H](O)[C@@H](O)[C@@H]([C@H](NC(=O)[C@@H]2C[C@@H](CCC)CN2C)[C@H](C)Cl)O[C@@H]1SC` [Clindamycin palmitate HCl] gave a cell viability of 108%. `CN(C)c1ccc(-c2nc3ncc(Cl)c(N4CCN(CC(=O)Nc5nccs5)CC4)c3[nH]2)cc1` showed a cell viability of 109%. Compound `C[C@]12CC[C@@H]3c4ccc(O)cc4CC[C@H]3[C@@H]1CC[C@@H]2O` [Estradiol] has a cell viability of 90.2%. For `COc1cc(OCc2cccc(-c3ccccc3)c2C)cc(OC)c1CN1CCCC[C@H]1C(=O)O` [PD-1/PD-L1 inhibitor 1], the cell viability was 85.2%.
